According to PubChem BioAssay AID2553 (Johns Hopkins Ion Channel Center, 2010):
The campaign covered roughly 310,000 compounds. About 3,300 (1.1%) were called active.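 How the source made its calls: active means B-score under library mean minus 3 SD, initial fluorescence not abnormally high, positive integrated signal ratio; inactive means the rest.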 The entries come from a sample that favours actives as a whole.

Each compound was assayed against Short transient receptor potential channel 6 (Mus musculus) (UniProt Q61143) (assay: mouse TRPC6 channel inhibitors, primary screen, cell-based, HEK293, membrane potential dye (AID 2553;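 on B-score: B-score derived from integrated fluorescence ratio over the kinetic read; more negative B-score means stronger inhibition of depolarization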)). Conditions: ACh-evoked depolarization, at 10 µM; active compounds read low.
Sequence of Short transient receptor potential channel 6 (Mus musculus) (Q61143 whole entry, looked up): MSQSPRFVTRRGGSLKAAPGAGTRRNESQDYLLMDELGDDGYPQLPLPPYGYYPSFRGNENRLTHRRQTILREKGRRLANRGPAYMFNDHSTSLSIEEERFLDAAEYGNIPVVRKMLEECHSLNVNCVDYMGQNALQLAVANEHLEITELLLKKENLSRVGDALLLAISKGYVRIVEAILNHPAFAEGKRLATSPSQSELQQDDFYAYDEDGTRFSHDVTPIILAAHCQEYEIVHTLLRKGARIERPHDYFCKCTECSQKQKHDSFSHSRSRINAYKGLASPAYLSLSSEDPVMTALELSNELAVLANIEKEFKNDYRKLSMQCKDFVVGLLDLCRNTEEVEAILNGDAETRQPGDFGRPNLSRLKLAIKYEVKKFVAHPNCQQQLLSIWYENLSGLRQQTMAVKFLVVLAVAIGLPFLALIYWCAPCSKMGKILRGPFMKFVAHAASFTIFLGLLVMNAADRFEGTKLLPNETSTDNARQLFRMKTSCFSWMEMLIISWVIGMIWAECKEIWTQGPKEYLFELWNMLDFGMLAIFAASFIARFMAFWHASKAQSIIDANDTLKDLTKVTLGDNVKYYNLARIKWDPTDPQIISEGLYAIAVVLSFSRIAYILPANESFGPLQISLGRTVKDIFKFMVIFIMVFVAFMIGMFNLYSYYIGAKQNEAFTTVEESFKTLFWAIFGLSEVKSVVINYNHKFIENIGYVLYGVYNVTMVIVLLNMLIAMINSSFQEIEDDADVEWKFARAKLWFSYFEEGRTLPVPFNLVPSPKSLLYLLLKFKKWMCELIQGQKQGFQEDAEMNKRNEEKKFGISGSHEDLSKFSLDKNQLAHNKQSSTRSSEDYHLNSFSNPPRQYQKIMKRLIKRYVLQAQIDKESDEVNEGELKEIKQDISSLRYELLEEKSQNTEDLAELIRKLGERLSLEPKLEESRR

SMILES | B-score
CC(C)C(c1nnnn1C1CCCCC1)N1CCN(C(=O)c2ccco2)CC1 (stereo not drawn) | inactive
CNC(=O)c1ccsc1NC(=O)c1ccc(S(=O)(=O)N2CCOCC2)cc1 | inactive
COc1ccc(C2C(C(C)=O)=C(O)C(=O)N2Cc2cccnc2)cc1 (stereo not drawn) | inactive
Clc1cc(NC2CCCCC2)ncn1 | inactive
COCc1ccc(CN2CCC(Oc3ccc(C(=O)NCc4ccccn4)cc3)CC2)o1 | inactive
Cc1cccn2c(=O)c3cc(C#N)c(=NC(=O)c4cccnc4)n(CC4CCCO4)c3nc12 (stereo not drawn) | inactive
CCCCNc1nc2ccccc2nc1NS(=O)(=O)c1cccs1 | inactive
CN1CCN(C(=O)N2c3ccccc3CCc3ccccc32)CC1 | -6.16 (active)
COc1cccc(-n2c(=S)[nH]c3c(oc4ccccc43)c2=O)c1 | inactive
Cc1ccc(NC2CCCN(C(=O)CCc3cn[nH]c3)C2)cc1C (stereo not drawn) | inactive
COC(=O)c1cccc(N(C(=O)c2ccco2)C(C(=O)NC2CCCC2)c2ccco2)c1 (stereo not drawn) | inactive
CCOC(=O)c1cn(CC(=O)Nc2ccc(C(C)C)cc2)nn1 | inactive
COc1ccc(C(=O)N/N=c2\oc3ccccc3cc2C(N)=O)cc1 | inactive
CCOC(=O)N1CCN(C(=O)COc2ccc(Cl)cc2C)CC1 | inactive
CC1(C)O[C@H]2CC(=O)OCC23[C@H]2CC[C@@]4(C)[C@H](c5ccoc5)OC(=O)[C@H]5O[C@]54[C@]2(C)C(=O)C[C@@H]13 (stereo partly drawn) | inactive
Cc1nc(-c2ccc(F)cc2)c(CC(=O)Nc2cccc(S(=O)(=O)N3CCOCC3)c2)s1 | inactive
Cc1ccc(C(=O)Nc2sc(Cc3ccc4c(c3)OCO4)c(C)c2C(N)=O)cc1 | inactive
Clc1ccc(-n2nnnc2-c2cnc(-c3ccccn3)nc2-c2cccs2)cc1 | -6.02 (active)
CCCC(C)C(=O)NCc1ccncc1 (stereo not drawn) | inactive
CC(=O)c1ccc(N2CCN(C(=O)C3CCN(S(=O)(=O)c4ccc5c(c4)CC(C)N5C(=O)C4CC4)CC3)CC2)cc1 (stereo not drawn) | inactive
COCC1CCN(C(=O)C2CCC(=O)N(Cc3cccc(C(F)(F)F)c3)C2)CC1 (stereo not drawn) | inactive
CCOC(=O)N1CCN(C(=O)COc2ccc3oc4c(c3c2)CCCC4)CC1 | -5.45 (active)

SMILES | B-score
COc1ccnc(Oc2ccccc2)n1 | inactive
O=C(CN1CCOCC1)Nc1ccc(NC(=O)CN2CCOCC2)c(Cl)c1 | inactive
CCc1ccc(NC(=O)Cn2ncn3c(cc4ccccc43)c2=O)cc1 | inactive
CCCCc1cc2c(s1)CCCC/C2=N/O | inactive
CCN(CC)c1ccc2cc(C(N)=O)/c(=N\NC(=O)c3ccncc3)oc2c1 | -7.68 (active)
COc1cc2c(cc1OC)C(c1cccc([N+](=O)[O-])c1)=NCC2 | inactive
COc1ccccc1C(CNC(=O)c1cccc(NS(=O)(=O)c2ccc(Br)cc2)c1)N(C)C (stereo not drawn) | -5.61 (active)
O=C(c1ccccc1F)N(Cc1ccccc1)Cc1ccccc1 | inactive
CCOC(=O)c1sc2nc(CSc3ccccc3)[nH]c(=O)c2c1C | inactive
CCOC(=O)N1CCC(N2Cc3cccc(C(=O)Nc4ccc(S(=O)(=O)N(CC)CC)cc4)c3C2=O)CC1 | inactive
COc1ccc(Cn2c(-c3ccc(Cl)cc3)c[n+]3ccccc23)cc1 | -7.95 (active)
O=C(Nc1ccccc1[N+](=O)[O-])C1C(c2ccccc2)=C1c1ccccc1 | inactive
CC(=O)c1ccc(N2CCN(C(=O)c3ccc4nc[nH]c4c3)CC2)cc1 | inactive
CSCCC(NC(=O)c1cc([N+](=O)[O-])cc([N+](=O)[O-])c1)c1nc2ccccc2[nH]1 (stereo not drawn) | inactive
O=C(O)CSCc1ccc(C(=O)O)o1 | inactive
Cc1ccc(-c2nc(CSCC(=O)NC3CCN(Cc4ccccc4)CC3)c(C)o2)cc1 | inactive
Cc1cc(OCCCC(=O)NCCN2C(=O)S/C(=C\c3cccnc3)C2=O)ccc1Cl | inactive
O=C(c1cnc(Cl)c(Cl)c1)N1CCN(S(=O)(=O)c2ccc(F)cc2)CC1 | inactive
Cc1ccn(CC(=O)N2N=C(C(F)F)CC2(O)C(F)F)n1 (stereo not drawn) | inactive
CC(=O)NS(=O)(=O)c1ccc2c(c1)Cc1cc(S(=O)(=O)NC(C)=O)ccc1-2 | inactive
CC(C)(C)n1nnnc1C(c1ccc2ncccc2c1)N1CCSCC1 (stereo not drawn) | -11.5 (active)
COc1ccc(OC)c(CNC(=O)Cn2nc(C)c3c(C)n(-c4ccc(C)cc4)nc3c2=O)c1 | inactive

SMILES | B-score
O=C(CSc1nnnn1C1CCCC1)N1CCCCC1 | inactive
COc1ccc(NC(=O)CN2C(=O)C(c3ccccc3)=NC23CCCCCC3)cc1OC | inactive
COc1cc(NC(=O)C2CC(c3ccccc3O)=NO2)c(OC)cc1Cl (stereo not drawn) | inactive
O=C(CN1CCCCCC1)NCCN1C(=O)S/C(=C\c2ccccc2Cl)C1=O | -5 (active)
COc1ccc(S(=O)(=O)NNC(=O)Nc2ccc(C)cc2)c(OC)c1 | inactive
c1ccc(-n2nnnc2-c2cccnc2)cc1 | inactive
Cn1c(=NC(=O)c2ccco2)sc2cccc(F)c21 | inactive
CC(=O)Nc1ccc(NS(=O)(=O)c2cc(C)sc2C)cc1 | inactive
CC(=O)NC(C)c1nc2ccccc2n1Cc1ccccc1F (stereo not drawn) | inactive
Cc1cccc(N2CCN(C(c3ccc(N(C)C)cc3)c3nnnn3C(C)(C)C)CC2)c1C (stereo not drawn) | inactive
CCN(CC)CCNc1nc(-c2ccc(OC(F)F)cc2)c(C)s1 | -6.16 (active)
O=C(NCCc1c[nH]c2ccccc12)c1cccc(Br)c1 | inactive
Cc1ccccc1N1CCN(S(=O)(=O)c2ccc3ccccc3c2)CC1 | inactive
N=c1c2c3c(sc2nc2n1CCCCC2)CCCC3 | -10.6 (active)
Cn1c(=O)c2c(nc(NCCNC(=O)c3ccco3)n2Cc2ccccc2F)n(C)c1=O | inactive
CCOc1ccc(C(=O)N(Cc2ccc(N(C)C)cc2)C2CCS(=O)(=O)C2)cc1 (stereo not drawn) | inactive
Cc1ccccc1CS(=O)(=O)CC1(O)CCN(C(=O)c2cccc(C(F)(F)F)c2)CC1 | inactive
Cc1nc(-c2ccccc2)sc1C1(C)CC(c2cccnc2)=NO1 (stereo not drawn) | inactive
C=CCSC(CC)(CC)C(N)=O | inactive
CC(=O)c1cc(NC(=O)c2ccccc2)c(=O)oc1/C=C/N(C)C | -5.52 (active)
COc1ccc(Cc2nnc(SCC(=O)N(c3ccccc3)C(C)C)n(N)c2=O)cc1 | inactive
O=C(C1CCN(S(=O)(=O)Cc2ccccc2)CC1)N1CCCc2ccccc21 | -5.01 (active)

SMILES | B-score
COc1ccccc1CCNC(=O)C(=O)NCCC1CCCCN1S(=O)(=O)c1cccs1 (stereo not drawn) | inactive
CCOC(=O)CCc1c(C)c(C#N)c2[nH]c3ccccc3n2c1=O | inactive
CCOC(=O)N1CCN(C(=O)c2ccc3c(c2)N(Cc2ccc(C)cc2)CCS3)CC1 | -7.3 (active)
Cc1ccc2c(c1)C1CN(C)CCC1N2C(=S)Nc1ccc(OC(F)F)cc1 (stereo not drawn) | inactive
C#CC(CCN1CCCCC1)(OC)c1ccccc1 (stereo not drawn) | inactive
Cc1cc(N2CCN(S(=O)(=O)c3ccc(C)c(C)c3)CC2)c2ccccc2n1 | -5.95 (active)
COCCCNCCOCCOc1ccc(Cl)cc1Br | inactive
CN1CCN(S(=O)(=O)c2cccc(C(=O)N3CCc4ccccc43)c2)CC1 | inactive
Cc1cc(O)c(C2(O)C(=O)Nc3ccccc32)cc1C (stereo not drawn) | inactive
CCOc1ccc2nc(N(CCCN(C)C)C(=O)c3ccc(C(=O)c4ccccc4)cc3)sc2c1 | inactive
CCOC(=O)N1CCC(O)(c2cc(C)c(C)cc2C)CC1 | -9.52 (active)
CC(C)(C)NCc1cc(Br)ccc1OC1CCCC1 | -6.86 (active)
O=C1c2ccccc2C(=O)c2c1cccc2N1CCN(CCO)CC1 | -11.5 (active)
CCC(C)(C)N=C(NC#N)Nc1cccnc1 | inactive
COc1cc(C2C(C(=O)c3cccs3)=C(O)C(=O)N2CCN2CCOCC2)ccc1OCCC(C)C (stereo not drawn) | inactive
COC(=O)c1c(NC(=O)c2ccc(S(=O)(=O)N3CCOCC3)cc2)sc2c1CCN(C(C)C)C2 | -5.88 (active)
CSCCC(NC(=O)c1ccc(=O)n(C)n1)c1nc2ccccc2[nH]1 (stereo not drawn) | -4.99 (active)
CCC(=O)N1CCCc2ccccc21 | inactive
Cc1cccc(NS(=O)(=O)c2ccc(-c3cnc(C4CC4)o3)cc2)c1 | inactive
O=C(CCN1CCCCC1)N=Nc1c(O)[nH]c2ccccc12 | inactive
CCOc1ccc(N2CC(C(=O)NCc3ccccn3)CC2=O)cc1 (stereo not drawn) | inactive
COc1ccc(C(=O)C2CCCN(C(=O)c3cc(C)on3)C2)cc1F (stereo not drawn) | inactive

SMILES | B-score
CC(C)NC(=O)COCc1cc(-c2ccc3c(c2)OCO3)on1 | inactive
Cc1nnc(SCC(=O)NCCOc2ccc(Cl)cc2)n1-c1ccccc1 | inactive
O=C(NCc1ccncc1)NC12CC3CC(CC(C3)C1)C2 | inactive
Cc1cccn2c(=O)c3cc(C#N)c(=O)n(CCCN4CCOCC4)c3nc12 | -15.8 (active)
O=C(NCCO)C(=O)NCC(c1ccc2c(c1)OCO2)N1CCN(c2ccc(F)cc2)CC1 (stereo not drawn) | inactive
COc1cccc(NC(=O)C/C(C)=N/NC(=O)C2CCCCC2)c1 | inactive
Cc1ccc(C(=O)N2CC(=O)Nc3ccc(F)cc3C2c2ccc(F)cc2)cc1 (stereo not drawn) | inactive
Cc1ccccc1-n1nc(C)c2c1N=C1C(Cl)=CC(Cl)=CN1C2c1ccc(C(=O)O)cc1 (stereo not drawn) | inactive
Cc1ccc(NC(=O)[C@H](Cc2ccccc2)NC(=O)C2CCNCC2)cc1 | inactive
Nc1c(N(CCO)C(=O)C2CCCCC2)c(=O)[nH]c(=O)n1Cc1ccccc1 | inactive
CCNC(=S)NNC(=O)C1CCN(Cc2ccccc2)CC1 | inactive
O=C(C[n+]1ccc2c(c1)nnn2-c1ccccc1)c1ccc(Cl)cc1 | -5.81 (active)
CCc1ccccc1NC(=O)CSc1nnc([C@@H](NC(=O)OC(C)(C)C)C(C)C)o1 | inactive
CCCN=C1NC(=O)C(CC(=O)NCCc2ccc(OC)c(OC)c2)S1 (stereo not drawn) | inactive
C=C(C)c1cccc(C(C)(C)NC(=O)N2CCN(c3ncccn3)CC2)c1 | inactive
CCOC(=O)c1c(/N=C/c2cc(C)ccc2O)sc2c1CCC2 | inactive
CC(C)(C)c1cc(CN2CCN(CCC#N)CC2)cc(C(C)(C)C)c1O | inactive
Cc1ccc(NC(=S)N(CCN2CCCCC2)Cc2ccco2)cc1C | inactive
O=C(OCCN1C(=O)c2ccccc2C1=O)Oc1ccccc1 | inactive
Cc1cc(OCc2ccc(C(=O)Nc3ccc(C(=O)O)cc3)o2)ccc1Cl | inactive
